Test results published in PubChem BioAssay.
Results filed as inconclusive are left out. Calls of active or inactive are those of the source.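 The calls were made as follows, unless noted: active = growth inhibition above 25% in both replicates, a cutoff set 3 SD above the mean; inconclusive = above 25% in only one replicate; inactive = the rest.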

Experiments:
[1] = OD615 S. cerevisiae growth inhibition, permissive medium, pilot counter-assay, permissive growth control for S. cerevisiae lifespan shortening project (AID 705); details: OD615, 24 h, at 10 µM, stronger effect = higher value
[2] = Restrictive medium S. cerevisiae growth inhibition, OD615, pilot screen of yeast lifespan reduction project, restrictive growth control (AID 706;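 active = growth inhibition above a set limit, 3 SD over mean compound inhibition, in both replicates, cut at about 43% in these data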;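 also: modified DeaD lifespan yeast strain shifted to restrictive glucose medium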); details: OD615, 48 h, at 10 µM, stronger effect = higher value
[3] = viability gain of MRP-1-high H69AR cells under doxorubicin, pilot screen, MRP-1 activator project, CellTiter-Glo, duplicate (AID 807;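 active = viability increase at or above a cutoff of the median across tested compounds plus 3 SD, cut at about 8.5% in these data, passing the limit was not always enough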;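 also: compound pretreatment 18-22 h then 72 h combined with doxorubicin; 0% = doxorubicin alone and 100% = vehicle without doxorubicin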); details: H69AR viability with doxorubicin, CellTiter-Glo luminescence; at 10 µM; stronger effect = higher value
[4] = growth suppression of beta-catenin knockout HCT116, pilot screen, human colon tumor cells (AID 823;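 active = cell viability at or below a set limit in both duplicate runs, the limit being the all-compound median minus 4 SD, cut at about 23% in these data, passing the limit was not always enough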;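 also: 0% = wells killed by 20 µM Hyamine and 100% = untreated DMSO cell wells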); details: CellTiter-Glo, 60 h, at 10 µM, stronger effect = lower value
[5] = growth suppression of PTEN-deleted HCT116, pilot screen, cell-based, HCT116 clonal line, CellTiter-Glo (AID 824;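 active = viability at or below 27.92% in each of two runs, the all-compound median minus 4 SD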;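 also: 0% = 20 µM Hyamine control and 100% = vehicle cell control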); details: 60 h, at 10 µM, stronger effect = lower value
[6] = inhibitors of the yeast RAM network, pilot screen, dse1pr::URA3 reporter, 5-FOA selection (AID 869;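 active = inhibition over a set limit, the all-compound mean plus 3 SD, in both replicate runs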;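 also: 0% = DMSO wells with no growth and 100% = 10 µM 1-NA-PP1 with full growth; RAM network block rescues cells from 5-FOA so hits raise OD615 growth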); details: S. cerevisiae dse1pr::URA3 5-FOA growth, OD615, 2 d; at 10 µM; stronger effect = higher value; strain carries analog-sensitive mutant Cbk1 kinase
[7] = 384-well plate pilot, post-Golgi transport modulator project, inhibition of yeast transport mutant growth (AID 636; in the data active = inhibition above about 31%); details: absorbance 615 nm, about 18 h, stronger effect = higher value
[8] = growth suppression of yeast trafficking mutant, preliminary HTS, modulators of trafficking downstream of Golgi apparatus project, 1536-format plate, OD 615 nm (AID 637; in the data active = inhibition above about 30%); details: yeast transport mutant growth, absorbance 615 nm, 18 h; stronger effect = higher value
[9] = reversal of MRP1-mediated doxorubicin resistance, pilot screen, H69AR cells, doxorubicin co-treatment (AID 601;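 active = viability loss from added drug above about 55%, and viability with drug at most 40%, in both replicates, limit read from the data, passing the limit was not always enough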); details: CellTiter-Glo, 72 h, at 10 µM

For `COc1cc(OC)c(NC(=O)CS(=O)(=O)Cc2nc(-c3ccc(C)cc3)oc2C)cc1Cl`, the growth inhibition [1] was -22.6% (inactive), the growth inhibition [2] was -17% (inactive) and the viability increase [3] was -1.21% (inactive). For the same molecule, the viability [4] was 85.5% (inactive), the viability [5] was 78.1% (inactive) and the inhibition [6] was 1.96% (inactive).

With `Cc1cccc(C)c1OCc1nnc(SCC(=O)Nc2nccs2)o1` the growth inhibition [1] was -0.12% (inactive), the growth inhibition [2] was 0.57% (inactive) and the viability increase [3] was -1.15% (inactive). For the same molecule, the viability [4] was 94% (inactive), the viability [5] was 87.4% (inactive) and the inhibition [6] was 2.88% (inactive).

With `CCOc1ccc(CN2CCNC(=O)C2CC(=O)OC)cc1` (stereo not given) the growth inhibition [1] was 0.415% (inactive), the growth inhibition [2] was -7.59% (inactive) and the viability increase [3] was -0.51% (inactive). For the same molecule, the viability [4] was 98.7% (inactive), the viability [5] was 102% (inactive) and the inhibition [6] was 1.59% (inactive).

With `CCc1ccccc1S(=O)(=O)Cc1ccc(C(=O)N2CCN(c3ccccc3OC)CC2)o1` the growth inhibition [1] was -12.5% (inactive), the growth inhibition [2] was -21.1% (inactive) and the viability increase [3] was -2.86% (inactive). For the same molecule, the viability [4] was 37% (inactive), the viability [5] was 43.5% (inactive) and the inhibition [6] was 1.31% (inactive).

For `CC[C@@H]1C(=O)OC[C@@H]1Cc1cncn1C`, the inhibition [7] was -3.12% (inactive) and the inhibition [8] was -5.5% (inactive).

With `COc1cc2c(cc1OC)C(C)N(C(=O)c1cc3ccccc3o1)CC2` (stereo not given) the growth inhibition [1] was -11.9% (inactive), the growth inhibition [2] was 10.2% (inactive) and the viability increase [3] was -3.13% (inactive). The viability [4] was 37.3% (inactive), the viability [5] was 42.7% (inactive) and the inhibition [6] was 1.52% (inactive).

For `COc1ccc(-c2n[nH]c(C)c2-c2cnn(-c3ccccc3)c2)c(O)c1`, the growth inhibition [1] was 5.3% (inactive), the growth inhibition [2] was 0.745% (inactive) and the viability increase [3] was -2.75% (inactive). The viability [4] was 85.2% (inactive), the viability [5] was 92.2% (inactive) and the inhibition [6] was -0.205% (inactive).

With `CCN1CCN(CC(=O)Nc2ccc(Cl)c(Cl)c2)C(=O)C1=O` the growth inhibition [1] was 3.48% (inactive), the growth inhibition [2] was -8.29% (inactive) and the viability increase [3] was -0.65% (inactive). For the same molecule, the viability [4] was 102% (inactive), the viability [5] was 97.7% (inactive) and the inhibition [6] was 0.63% (inactive).

For `Cc1csc(NC(=O)c2sc3nc(-c4cccs4)ccc3c2N)n1`, the differential viability (reversal) ([9]; H69AR cells + 2 uM doxorubicin, stronger effect = higher value) was -12.4% (inactive), the viability ([9]; H69AR cells + 2 uM doxorubicin, measured here: viability with 2 uM doxorubicin, stronger effect = lower value) was 60.3% and the viability ([9]; H69AR cells, compound alone cytotoxicity) was 47.9%. For the same molecule, the inhibition [7] was 0% (inactive) and the inhibition [8] was -6.35% (inactive).

For `COc1ccc(OC)c(NC(=O)C2COc3ccccc3O2)c1` (stereo not given), the growth inhibition [1] was -10.5% (inactive), the growth inhibition [2] was -6.21% (inactive) and the viability increase [3] was -2.23% (inactive). The viability [4] was 82.7% (inactive), the viability [5] was 80.3% (inactive) and the inhibition [6] was 0.25% (inactive).

For `COc1cccc(CSc2nc3sc(C)c(C)c3c(=O)n2Cc2ccco2)c1`, the growth inhibition [1] was 6.35% (inactive), the growth inhibition [2] was 2.66% (inactive) and the viability increase [3] was 0.35% (inactive). The viability [4] was 95.7% (inactive) and the viability [5] was 93% (inactive).

In the case of `CCn1c(C(C)NC(=O)c2cccc(C)c2)nc2ccccc21` (stereo not given), the growth inhibition [1] is reported as -8.83% (inactive), the growth inhibition [2] is reported as 5.38% (inactive) and the viability increase [3] is reported as -2.68% (inactive). The viability [4] was 102% (inactive), the viability [5] was 95.6% (inactive) and the inhibition [6] was 2.54% (inactive).

With `COc1ccc(-c2nc(CS(=O)CC(=O)NCc3ccc4c(c3)OCO4)c(C)o2)cc1` (stereo not given) the growth inhibition [1] was 4.12% (inactive), the growth inhibition [2] was 14.1% (inactive) and the viability increase [3] was -1.69% (inactive). For the same molecule, the viability [4] was 94.7% (inactive), the viability [5] was 91.1% (inactive) and the inhibition [6] was 2.02% (inactive).

With `CCOc1ccccc1C(=O)Nc1ccc2nc(N3CCN(c4ncccn4)CC3)cc(C)c2c1` the growth inhibition [1] was 5.8% (inactive), the growth inhibition [2] was -4.81% (inactive) and the viability increase [3] was -7.45% (inactive). The viability [4] was 4.33% (active) and the viability [5] was 2.14% (active).

For `COc1ccc(N2CCN(C(=O)CCS(=O)(=O)c3cccc4nsnc34)CC2)cc1`, the growth inhibition [1] was -9.09% (inactive), the growth inhibition [2] was -6.57% (inactive) and the viability increase [3] was -2.63% (inactive). The viability [4] was 95.7% (inactive), the viability [5] was 96.9% (inactive) and the inhibition [6] was 0.895% (inactive).

With `CCOC(=O)C1CCCN(C(=O)CCCn2nc(C)n3c(cc4sccc43)c2=O)C1` (stereo not given) the growth inhibition [1] was -4.78% (inactive), the growth inhibition [2] was -16.8% (inactive) and the viability increase [3] was -1.97% (inactive). For the same molecule, the viability [4] was 102% (inactive), the viability [5] was 94.3% (inactive) and the inhibition [6] was 1.37% (inactive).

With `COc1ccccc1N1CCN(C(=O)c2cc3c(-c4ccc(Cl)cc4)nn(C)c3s2)CC1` the growth inhibition [1] was -1.53% (inactive), the growth inhibition [2] was 13.8% (inactive) and the viability increase [3] was -4.63% (inactive). The viability [4] was 60.8% (inactive), the viability [5] was 47.9% (inactive) and the inhibition [6] was 2.8% (inactive).

In the case of `CCOc1ccccc1NC1c2ccccc2C(=O)N1c1ccc(C)cn1` (stereo not given), the growth inhibition [1] is reported as -14.3% (inactive), the growth inhibition [2] is reported as 3.06% (inactive) and the viability increase [3] is reported as -1.37% (inactive). For the same molecule, the viability [4] was 88.2% (inactive), the viability [5] was 88% (inactive) and the inhibition [6] was 0.395% (inactive).

In the case of `C(#Cc1ccccc1)CN1CCN(c2ccccn2)CC1`, the growth inhibition [1] is reported as -7.33% (inactive), the growth inhibition [2] is reported as -2.65% (inactive) and the viability increase [3] is reported as -1.2% (inactive). For the same molecule, the viability [4] was 98.3% (inactive) and the viability [5] was 91.9% (inactive).

With `Clc1ccc(Cc2nnc(-c3cccs3)o2)cc1` the growth inhibition [1] was -0.04% (inactive), the growth inhibition [2] was 5.1% (inactive) and the viability increase [3] was 4.43% (inactive). For the same molecule, the viability [4] was 106% (inactive), the viability [5] was 95.9% (inactive) and the inhibition [6] was 0.935% (inactive).

In the case of `COc1ccccc1OCCSc1nnnn1-c1ccc(C)cc1`, the growth inhibition [1] is reported as -13.8% (inactive), the growth inhibition [2] is reported as -6.1% (inactive) and the viability increase [3] is reported as 0.71% (inactive). For the same molecule, the viability [4] was 79.5% (inactive), the viability [5] was 78.7% (inactive) and the inhibition [6] was 2.32% (inactive).

For `Cc1ccc(-c2nc(C(=O)NC3CCCCCC3)no2)cc1`, the growth inhibition [1] was -6.78% (inactive), the growth inhibition [2] was 5.45% (inactive) and the viability increase [3] was 4.07% (inactive). For the same molecule, the viability [4] was 103% (inactive), the viability [5] was 104% (inactive) and the inhibition [6] was -0.1% (inactive).

With `Cc1ccc(C)c(C(=O)Nc2c(C(N)=O)oc3ccccc23)c1` the growth inhibition [1] was -5.56% (inactive), the growth inhibition [2] was -1.59% (inactive) and the viability increase [3] was -3% (inactive). The viability [4] was 94.2% (inactive), the viability [5] was 86.7% (inactive) and the inhibition [6] was 0.595% (inactive).
